Measurements: PubChem BioAssay (Tox21)
Where “and” joins values, the source holds several entries; their conditions need not be identical. Equal entries are not always repeated. Inconclusive results are not listed. A number with no mark means an inactive call. Calls of active or inactive are those of the source. Calls come from the whole dose curve; as a rule, active = well fitted inhibition curve with a large enough effect in the repeat runs; inconclusive = weak or mixed curves, or effect the other way; inactive = no such curve, though single readings can be large or run the other way.

Target: Nuclear receptor ROR-gamma (Homo sapiens) (UniProt P51449)
Assay: qHTS assay to identify small molecule antagonists of the retinoid-related orphan receptor gamma (ROR-gamma) signaling pathway (AID 1159521; note: nearly all actives have a fitted effect of over 50% in size; for activity change, negative = inhibition: top concentration of the series differs between compounds)
Details: Tet-on RORgamma CHO cells, RORE-luciferase, 16 h; series mostly up to 92.4 µM; activity change, negative = inhibition: at the top concentration
Text: U.S. Tox21 Program National Center for Advancing Translational Sciences [NCATS] NIH Chemical Genomics Center [NCGC] U.S. Environmental Protection Agency [EPA] National Institutes of Environmental Health Sciences [NIEHS] National Toxicology Program [NTP] U.S. Food and Drug Administration [FDA] Tox21 Assay Overview: Nuclear steroid hormone receptors are involved in many biological processes including inflammatory responses, cell proliferation, and apoptosis. Environmental factors or compounds disrupting these nuclear receptor pathways and gene expression may promote susceptibility to immunotoxicants and autoimmune diseases. One important group of these expression factors are the retinoid-related orphan receptors. To assess compounds that may interfere with the retinoid-related orphan receptor gamma (ROR-gamma) transcription factor, a cell-based luciferase assay was used. The CHO cell-based assay utilizes a TET-inducible ROR expression factor and ROR response element-LUC reporter gene. Reporter gene activity was induced using Doxycycline Hyclate and measured after 16 hr incubation. Tet-on ROR gamma CHO cells were used to screen against the Tox21 10K compound library for ROR gamma antagonists by quantification of decreased reporter gene activity in terms of decreased luminescence.
Tox21 Assay Protocol Summary: Tet-on ROR gamma CHO cells were dispensed at 1,000 cells in 4 uL of culture medium per well into white wall/solid bottom 1536-well plates using a Multidrop Combi (Thermo Scientific, Waltham, MA) dispenser. Following incubation at 37 C and 5% CO2 for 4 hr, 23 nL of compounds dissolved in DMSO, positive controls or DMSO only were transferred by a Pintool station (Kalypsys, San Diego, CA) and after 2 hr incubation at 37 C, one ul of 1 uM (final concentration) of Doxycycline Hyclate was added to all the wells by using a Flying Reagent Dispenser (FRD) (Aurora Discovery, San Diego, CA). After 16 hr incubation at 37 C and 5% CO2, 5 uL of ONE-Glo reagent (Promega Corporation, Madison, WI) was added to each assay plate using FRD. After 30 min incubation at room temperature, luminescence was quantified on a ViewLux plate reader (Perkin Elmer, Waltham, MA).
% is set by controls: 0 for no effect and ±100 for the full control effect; potency is the fitted concentration of half-maximal effect.

| SMILES | activity change, negative = inhibition | Potency |
| --- | --- | --- |
| O=C(N/N=C/c1ccc([N+](=O)[O-])o1)c1cc([N+](=O)[O-])cc([N+](=O)[O-])c1O | 36% [at 42.5 µM] | – |
| CCOP(=O)(O)C(N)=O | 13% | – |
| CC(Cl)C(=O)O (stereo not given) | 25.4% | – |
| O=C(O)COc1cc(Cl)c(Cl)cc1Cl | – | inactive |
| NCCc1cc(O)c(O)cc1O | -2.1% [at 42.5 µM] | – |
| O=C(O)CCCOc1ccc(Cl)cc1Cl | – | inactive |
| CCCCC(CC)CO[N+](=O)[O-] (stereo not given) | 8.78% | – |
| O=C1NC(=O)C(=O)C(=O)N1 | -3.24% | – |
| O=[N+]([O-])/C=C/c1ccccc1 | – | 5.54 µM (active) and 9.69 µM (active) |
| CCCCCCCCCCCCCCCl | -19.8% | – |
| O=C(Cc1ccccc1)OCCc1ccccc1 | 4.78% | – |
| COc1ccccc1N1CCNCC1 | 5.42% [at 42.5 µM] | – |
| O=C(O)c1ccc(=O)[nH]c1 | 4.43% [at 42.5 µM] | – |
| CC(C)OC(=O)Cc1ccccc1 | 19.5% | – |
| CCC(C)(C)O | 21.4% | – |
| COC1CC(=C(c2cccs2)c2cccs2)C[N+](C)(C)C1 (stereo not given) | -6.2% [at 42.5 µM] | – |
| CCC(C)(C)c1ccc(O)c(C(C)(C)CC)c1 | – | 60.4 µM (active) and 48.6 µM (active) |
| NC(=O)CF | -0.154% | – |
| FC(Cl)(Cl)C(F)(Cl)Cl | 7.77% | – |
| C=C(Cl)Cl | 5.06% | – |

| SMILES | activity change, negative = inhibition | Potency |
| --- | --- | --- |
| CCOC(=O)c1cn2nc(OP(=S)(OCC)OCC)cc2nc1C | -21.9% | – |
| CC(C)(C#N)C(C)(C)C#N | 43.6% | – |
| COP(=O)(OC)OC(Br)C(Cl)(Cl)Br (stereo not given) | – | 27.3 µM (active) |
| CCCC(C)(COC(N)=O)COC(=O)NC(C)C (stereo not given) | – | inactive |
| C1CS1 | 12% | – |
| CC(C)(C)NCC(O)c1cc(Cl)c(N)c(C(F)(F)F)c1 (stereo not given) | 21.9% [at 42.5 µM] | – |
| O=C(O)C(F)(F)C(F)(F)C(F)(F)C(F)(F)C(F)(F)F | 0.997% | – |
| CCOC(C(=O)OCCN(C)C)(c1ccccc1)c1ccccc1 | -8.64% [at 42.5 µM] | – |
| COc1ccc(C(=O)c2c(C)n(CCN3CCOCC3)c3ccccc23)cc1 | -10.5% [at 42.5 µM] | – |
| CCCCCCCCCCCCN(C)C | 2.94% | – |
| C[C@]12CC[C@H]3[C@@H](CCC4=CC(=O)CC[C@@H]43)[C@@H]1CC[C@@H]2OC(=O)CCc1ccccc1 | -10.1% [at 42.5 µM] | – |
| Cc1cnc(C2=NC(C)(C(C)C)C(=O)N2)c(C(=O)O)c1 (stereo not given) | 14.4% | – |
| CCCCC(CC)COC(=O)c1c(Br)c(Br)c(Br)c(Br)c1C(=O)OCC(CC)CCCC (stereo not given) | 34.9% [at 42.5 µM] | – |
| C#CC(O)(C=CCl)CC (stereo not given) | -3.41% [at 42.5 µM] | – |
| C=CC(C)(CCC=C(C)C)OC(=O)c1ccccc1N (stereo not given) | -0.973% | – |
| CN[C@@H](C)[C@H](O)c1ccccc1 | 21% [at 42.5 µM] | – |
| CCCCC1C(=O)NC(=O)N(C2CCCCC2)C1=O (stereo not given) | 34.5% [at 42.5 µM] | – |
| OCCCl | 0.748% | – |
| Cc1nnc(-c2ccccc2)c(=O)n1N | 15.5% | – |
| CCC(C)Cl (stereo not given) | 0% | – |
